The text below walks through data of PubChem BioAssay.

A short description of this assay: binders from COS7 lysate, DM2A8 probe, primary screen, torsin A project, cell lysate, small-molecule microarray, fluorescence 635/667 (AID 1065). The conditions noted are these: higher = more signal, COS7 lysate expressing mutant human TOR1A.
The molecule `CCCNC(=O)[C@@]1(Sc2ccc(C)cc2)CC(=O)N(Cc2ccccc2Cl)[C@@H]1c1ccc(CO)cc1` returned a composite z-score of -0.106.
Consider `C[C@H]1COC(=O)[C@H](Cc2ccccc2)NC(=O)[C@@H](C)COC(=O)[C@H](Cc2ccccc2)NC1=O`, for which the composite z-score turned out to be 0.381.
`CC(C)N1CC=CC23O[C@@H]4/C=C\CCCOC(=O)C4[C@H]2C(=O)N(CCO)[C@@H]3C1=O` (some centres not stated) showed a composite z-score of -0.158.
As for `COC(=O)[C@@]1(Cc2ccc(OC)cc2)[C@H]2c3cc(C(=O)N(C)C)n(CCc4ccc(OC)c(Br)c4)c3C[C@H]2CN1C(=O)c1ccccc1`, the figure is 0.323.
As for `COCCOC(=O)N1C(=O)[C@@]2(c3cc(C#CCCO)ccc31)[C@H](c1ccc(O)cc1)N1[C@H](c3ccccc3)[C@H](c3ccccc3)OC(=O)[C@H]1[C@@H]2C(=O)Nc1nc2ccccc2s1`, the figure is 0.184; as for `C=CC[C@]1(C(=O)N2CCCCC2)N=C(c2ccc(OCCCO)cc2)O[C@H]1c1ccccc1N=[N+]=[N-]`, 1.11; as for `CCCC=C(CCC)[C@@H](NS(=O)(=O)c1cccc(C(F)(F)F)c1)c1ccc(C(=O)OC)cc1`, 0.131.
To `COc1ccc([Si](C)(C)[C@@H]2[C@@H](CC(=O)N(CCO)Cc3ccccc3)O[C@]3(C(=O)N(Cc4cccc(N5CCC5=O)c4)c4ccccc43)[C@H]2C)cc1` belongs 0.861; to `COc1cc([C@@H]2N[C@H](C(=O)O)Cc3c2[nH]c2ccccc32)cc(OC)c1OC`, 0.55; to `COCC(=C=CC[C@H](O)c1ccc(OCCO)cc1)C[C@H](O)c1ccccn1`, 0.628.
As to `COCCOC(=O)N1C(=O)[C@@]2(c3cc(C#CC4(O)CCCCCC4)ccc31)[C@H](C(=O)N1CCCCCCC1)[C@H]1C(=O)O[C@H](c3ccccc3)[C@H](c3ccccc3)N1[C@@H]2c1ccc(O)cc1`, the composite z-score was determined as 0.536.
To `C=CCC(OC(C)=O)[C@@H]1[C@@H](N(Cc2cc3ccccc3o2)C(=O)c2ccc(C)cc2)c2cc(OCCCO)ccc2N1C(=O)c1ccc2ccccc2n1` (some centres not stated) belongs 0.189.
To `C=C(COC)C(=O)CC[C@H](OC(=O)c1ccccc1-c1ccccc1C(=O)O)c1cccc(OCCO)c1` belongs 1.15; to `CC(C)[Si](OCC[C@H]1O[C@]2(C(=O)N(Cc3ccccc3)c3ccccc32)[C@@H](C)[C@@H]1[Si](C)(C)O)(C(C)C)C(C)C`, -0.149.
Molecule `CO[C@H]1COC(=O)CC=C[C@H](C)[C@@H](OC)COC(=O)CC=C[C@@H]1C` had a composite z-score of 1.7.
To `COCCOC(=O)N1C(=O)[C@@]2(c3cc(C#CC4=CCCCC4)ccc31)[C@H](C(=O)NC[C@H](O)c1ccccc1)[C@H]1C(=O)O[C@H](c3ccccc3)[C@H](c3ccccc3)N1[C@@H]2c1ccccc1OCCO` belongs 0.333; to `COc1cc2c(cc1OC)CN(C(=O)[C@H]1[C@@H]3C(=O)O[C@@H](c4ccccc4)[C@@H](c4ccccc4)N3[C@@H](c3ccc(O)cc3)[C@]13C(=O)Nc1ccc(C#CC4(O)CCCCCC4)cc13)CC2`, 0.457.
In the case of `CN(C)C(=O)[C@@]1(Cc2ccccc2N=[N+]=[N-])N=C(c2ccc(OCCCO)cc2)O[C@H]1c1ccccc1CN=[N+]=[N-]`, the composite z-score is 2.05.
To `CO[C@H]1COC(=O)[C@@H](C)COC(=O)[C@H](Cc2ccccc2)NC(=O)CC=C[C@H]1C` belongs 0.995; to `CC(=O)NCCCC[C@@H]1NC(=O)[C@H]2C[C@@H](C(=O)NCCCCCCN(C)C)[C@@H](c3cccc(OCCO)c3)N2C1=O`, 2.05; to `C=CCC(OC(C)=O)[C@@H]1[C@@H](N(Cc2ccc(-c3ccccc3)cc2)C(=O)c2ccc(-c3ccccc3)cc2)c2cc(OCCCO)ccc2N1C(=O)Cc1ccc(OC)cc1` (some centres not stated), 0.354.
As for `COCCCNC(=O)[C@@H]1c2ccccc2C(=O)N(CC23CC4CC(CC(C4)C2)C3)[C@H]1c1ccc(CO)cc1`, the figure is 0.173; as for `C=CCN1C(=O)[C@]2(O[C@H](CCn3cc(CCO)nn3)[C@@H]([Si](C)(C)c3ccc(OC)cc3)[C@@H]2C)c2cc(NC(=O)c3ccc(OC)cc3)ccc21`, 0.473.
In turn, `C=C(CCCC)/C(=C/C[C@@H](OC(=O)c1ccncc1)c1ccc(CO)o1)c1cnc2ccccc2c1` returned a composite z-score of 0.702.
On to `COC(=O)Cn1c(C(=O)N2CCCC2)cc2c1C[C@H]1CN(C(=O)c3ccccc3)[C@@](Cc3ccc(OC)cc3)(C(=O)OC)[C@@H]21`, for which the composite z-score was -0.157.
To `C=C(CCCC)C(=O)CC[C@@H](OC(C)=O)c1ccccc1OCCO` belongs 0.844; to `CCOC(=O)C[C@H]1[C@H](OC(=O)c2cc3ccccc3oc2=O)[C@@H](NC(=O)C2CCCCC2)c2cc(OCCCO)ccc2N1C(=O)c1ccc2ccccc2n1`, 0.0931.
